Calls of active or inactive are those of the source.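 Rule for the calls: active = compounds whose cell count with miR-34 switched on is under 0.7 times the count with it off; inactive = the rest.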
Assay: sensitizers of A549 cells to miR-34 induction, primary screen, imaging, A549 dox-inducible miR-34, nuclei and caspase counts (AID 1347080); note: test concentration not given here
Details: A549 miR-34 inducible, Hoechst nuclei count, 48 h
[1] = stronger effect = lower value, cell number ratio, induced over uninduced
[2] = measured here: relative caspase fold change +Dox/-Dox
[3] = measured here: total cells with miR-34 induction, stronger effect = lower value
[4] = measured here: total cells without miR-34 induction

Compound	fold change [1]	fold change [2]	cell count [3]	cell count [4]	fold change (stronger effect = lower value)
CCCCC/C=C\C/C=C\C/C=C\C/C=C\CCC(C)C(=O)NCCF (centres undefined)	1.05 (inactive)	1.21	5220	4990	–
CN=C(NS(=O)(=O)c1ccc(Cl)cc1)N1CC(c2ccccc2)C(c2ccc(Cl)cc2)=N1 (centres undefined)	0.741 (inactive)	0.564	4700	6340	–
CCCC(=O)N[C@H]1CCOC1=O	0.907 (inactive)	0.504	6040	6650	–
COc1cc(/C=C\c2ccc(OC)c(O)c2)cc(OC)c1	0.917 (inactive)	0.882	1120	1220	–
CCCCCCC(C)(C)c1cc(OC)c2c(c1)OC(C)(C)[C@@H]1CC=C(C)C[C@@H]21	–	0.441	6970	6400	1.09 (inactive)
CCCCC/C=C\C/C=C\C/C=C\C/C=C\CCCC(=O)NC1CC1	1.01 (inactive)	0.962	5860	5800	–
CCCCCCCC/C=C\CCCCCCCC(=O)OC[C@@H](COP(O)(O)=S)OC	1.15 (inactive)	0.718	6260	5460	–
CCCCC/C=C\C/C=C\C/C=C\C/C=C\CCCC(=O)O[C@H](COC(=O)CCCCCCCCCCCCCCCCC)COP(=O)([O-])OCC[N+](C)(C)C	0.924 (inactive)	0.766	5220	5650	–
CCCCC/C=C\C/C=C\C/C=C\C/C=C\CCCC(=O)Nc1cccc([N+](=O)[O-])c1	0.95 (inactive)	0.782	5310	5590	–
CC(C)[C@]1(O)[C@@H](OC(=O)c2ccc[nH]2)[C@@]2(O)[C@@]3(C)C[C@]4(O)O[C@@]5([C@H](O)[C@@H](C)CC[C@]35O)[C@@]2(O)C41C	–	1.12	5510	5960	0.925 (inactive)
CCCCC/C=C\C/C=C\C/C=C\C/C=C\CCCC(=O)N[C@@H](CO)C(=O)O	1.06 (inactive)	1.04	5850	5540	–
CCCCC/C=C\C/C=C\C/C=C\C/C=C\CCCC(=O)NCCCC(=O)O	0.955 (inactive)	1.25	5500	5760	–
O=NN(O)N1CCC[C@H]1C(=O)O	0.944 (inactive)	1.07	5740	6080	–
CCCC[C@@H](C)C(OC(=O)C[C@@H](CC(=O)O)C(=O)O)C(C[C@@H](C)C[C@H](O)CCCC[C@@H](O)C[C@H](O)[C@H](C)N)OC(=O)C[C@@H](CC(=O)O)C(=O)O (some centres undefined)	0.933 (inactive)	0.809	5390	5780	–
CCCCCCCCCCCCCCCCSP(=O)([O-])OCC[N+](C)(C)C	0.933 (inactive)	0.479	5080	5450	–
COc1ccc(S(=O)(=O)N(CCO)c2ccccc2CN(C)C/C=C/c2ccc(Cl)cc2)cc1	1.03 (inactive)	1.21	5240	5100	–

Compound	fold change [1]	fold change [2]	cell count [3]	cell count [4]	fold change (stronger effect = lower value)
CC[C@@]1(O)C(=O)OCc2c1cc1n(c2=O)-c2cc3ccccc3nc2C1	–	0.79	1320	1300	1.01 (inactive)
CCCCCc1cc(O)c2c(c1)OC(C)(C)[C@@H]1CCC(C(=O)O)=CC21 (some centres undefined)	–	1.25	5920	6210	0.953 (inactive)
C[C@H](CCC(=O)O)C[C@H](C)C[C@H](C)C(=O)/C=C(\O)[C@H](C)C[C@H](C)C/C=C/[C@@H](C)[C@@H](O)[C@@H](C)[C@@H](O)C[C@@H]1CC[C@@](C)([C@H]2CC[C@@](C)([C@@H](C)O)O2)O1	0.679 (active)	0.922	621	914	–
COc1ccc2cc(C(C#N)OC(=O)OCC3OC3c3ccccc3)ccc2c1 (centres undefined)	0.914 (inactive)	0.565	5380	5890	–
CCCCC/C=C\C/C=C\C/C=C\C/C=C\CCCC(=O)N(C)C	0.925 (inactive)	1.14	5340	5780	–
CCCCCCCC/C=C\CCCCCCCC(=O)Nc1ccccc1	1.04 (inactive)	0.81	6190	5950	–
CCCCC/C=C\C/C=C\C/C=C\C/C=C\CCCC(=O)OCCN	0.993 (inactive)	0.893	5780	5820	–
CCCCC/C=C\C/C=C\C/C=C\C/C=C\CCCC(=O)NCCc1c[nH]c2ccc(O)cc12	1 (inactive)	0.653	5660	5630	–
CCN1C[C@@]2(COC)C3[C@@H](OC)[C@H]4[C@H]1C3([C@@H]1C[C@@]3(O)[C@H](OC(=O)c5ccccc5)[C@@H]1[C@]4(OC(C)=O)[C@@H](O)[C@@H]3OC)[C@H](OC)C[C@H]2O	0.989 (inactive)	1.45	5730	5800	–
CCCCCCCC/C=C\CCCCCCCC(=O)N[C@H](C)CO	0.925 (inactive)	1.87	5120	5540	–
COc1cc(CNC(=O)CCCCCCC(C)C)c(I)cc1O	1.02 (inactive)	0.817	5730	5600	–
c1cc2ccc(N3CCNCC3)cc2cn1	0.985 (inactive)	0.763	5520	5610	–
CCCCC/C=C\C/C=C\C/C=C\C/C=C\CCCC(=O)NCCF	1 (inactive)	1.18	5320	5320	–
CC1OC(=O)C(C(C)C)NC(=O)C(C(C)C)OC(=O)C(C(C)C)NC(=O)C(C)OC(=O)C(C(C)C)NC(=O)C(C(C)C)OC(=O)C(C(C)C)NC(=O)C(C)OC(=O)C(C(C)C)NC(=O)C(C(C)C)OC(=O)C(C(C)C)NC1=O (centres undefined)	–	1.28	1020	1300	0.784 (inactive)
CCCCC/C=C\C/C=C\C/C=C\C/C=C\CCCC(=O)Nc1ccc2c(C)cc(=O)oc2c1	0.937 (inactive)	0.94	5170	5510	–

From PubChem BioAssay
